In paper PMC7862700, “An all-to-all approach to the identification of sequence-specific readers for epigenetic DNA modifications on cytosine”:

Target: T1, FEV (Homo sapiens, UniProt Q99581 1-238)
T1 sequence: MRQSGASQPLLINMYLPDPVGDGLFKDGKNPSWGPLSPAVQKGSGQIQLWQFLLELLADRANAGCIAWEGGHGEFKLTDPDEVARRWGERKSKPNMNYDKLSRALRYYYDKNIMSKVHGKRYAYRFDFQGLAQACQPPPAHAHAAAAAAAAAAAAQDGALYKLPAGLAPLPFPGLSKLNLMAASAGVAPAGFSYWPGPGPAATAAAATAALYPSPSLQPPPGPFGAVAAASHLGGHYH
Assay: DAPPL (digital affinity profiling via proximity ligation, sequencing); 10 mM Tris-HCl pH 7.5, 50 mM NaCl, 1 mM DTT, 4% glycerol, room temperature, 30 min; GST-TFs on glutathione beads, 16-mer random dsDNA library, 0.1% formaldehyde crosslink after washing; high values mean tight binding
Details: protein: recombinant; tags: N-terminal GST; dsDNA, one strand shown
Summary of the method: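 In yeast, human transcription factors were expressed with a GST fusion, then pulled down on glutathione beads and given DNA barcodes. Pooled with a tag-only sample, they were exposed to 200 nmole of a 16-mer random double-stranded DNA library (Tris/NaCl/DTT/glycerol buffer, room temperature, 30 min), washed, crosslinked with 0.1% formaldehyde, proximity-ligated using BsaI/T4 ligase for 1 h at 37 °C, PCR-amplified and read on an Illumina NextSeq500. Each hexamer's frequency of reads for a factor, divided by the matching frequency for the tag-only sample, gives the binding signal.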

In order of falling binding signal:
1. GCACTT  2.33 fold enrichment (6-mer frequency, TF over GST control)
2. ACGTCC  1.81 fold enrichment (6-mer frequency, TF over GST control)
3. CTGCTT  1.8 fold enrichment (6-mer frequency, TF over GST control)
4. CCTACT  1.62 fold enrichment (6-mer frequency, TF over GST control)
5. CCCTTC  1.47 fold enrichment (6-mer frequency, TF over GST control)
6. TGACCC  1.46 fold enrichment (6-mer frequency, TF over GST control)
7. TCATCC  1.4 fold enrichment (6-mer frequency, TF over GST control)
8. TGCTAT  1.39 fold enrichment (6-mer frequency, TF over GST control)
9. CTACTC  1.37 fold enrichment (6-mer frequency, TF over GST control)
10. CTAACT  1.34 fold enrichment (6-mer frequency, TF over GST control)
11. CTTGCG  1.32 fold enrichment (6-mer frequency, TF over GST control)
12. TAATCT  1.3 fold enrichment (6-mer frequency, TF over GST control)
13. TTCGTT  1.3 fold enrichment (6-mer frequency, TF over GST control)
14. CTTTTG  1.3 fold enrichment (6-mer frequency, TF over GST control)
15. AAACAA  1.28 fold enrichment (6-mer frequency, TF over GST control)
16. TATTCA  1.28 fold enrichment (6-mer frequency, TF over GST control)
17. CCCGAT  1.27 fold enrichment (6-mer frequency, TF over GST control)
18. TAAATT  1.25 fold enrichment (6-mer frequency, TF over GST control)
19. AATTAC  1.25 fold enrichment (6-mer frequency, TF over GST control)
20. TGTGCT  1.25 fold enrichment (6-mer frequency, TF over GST control)
21. ATGAGC  1.24 fold enrichment (6-mer frequency, TF over GST control)
22. CCATAT  1.24 fold enrichment (6-mer frequency, TF over GST control)
23. ATGACA  1.22 fold enrichment (6-mer frequency, TF over GST control)
24. TCCTTG  1.21 fold enrichment (6-mer frequency, TF over GST control)
25. GCTTGC  1.2 fold enrichment (6-mer frequency, TF over GST control)
26. AAATCA  1.2 fold enrichment (6-mer frequency, TF over GST control)
27. ACTCGT  1.2 fold enrichment (6-mer frequency, TF over GST control)
28. AAAAAG  1.2 fold enrichment (6-mer frequency, TF over GST control)
29. TCCTAG  1.19 fold enrichment (6-mer frequency, TF over GST control)
30. TCAACC  1.19 fold enrichment (6-mer frequency, TF over GST control)
31. AATCAA  1.19 fold enrichment (6-mer frequency, TF over GST control)
32. TATCAT  1.16 fold enrichment (6-mer frequency, TF over GST control)
33. ATAGTA  1.16 fold enrichment (6-mer frequency, TF over GST control)
34. ATGTTC  1.15 fold enrichment (6-mer frequency, TF over GST control)
35. TTACTA  1.14 fold enrichment (6-mer frequency, TF over GST control)
36. ATCAAC  1.13 fold enrichment (6-mer frequency, TF over GST control)
37. CCATAA  1.11 fold enrichment (6-mer frequency, TF over GST control)
38. TACGCG  1.11 fold enrichment (6-mer frequency, TF over GST control)
39. ATACAA  1.09 fold enrichment (6-mer frequency, TF over GST control)
40. CAATTA  1.08 fold enrichment (6-mer frequency, TF over GST control)
